This is an account of results in PubChem BioAssay (NCATS).

Results filed as inconclusive are left out. Calls of active or inactive are those of the source. Calls come from the whole dose curve; as a rule, active = well fitted cell-killing curve with a large enough effect; inconclusive = small, poorly fitted or top-dose-only effect; inactive = flat fitted curve, though single readings scatter.
% is set by controls: 0 for no effect and ±100 for the full control effect.

A short description of the experiment: qHTS assay to identify small molecule inhibitors of chordoma cells - UCH-2 (AID 1259356). Conditions: UCH-2 chordoma viability, CellTiter-Glo ATP luminescence, 48 h; series mostly up to 46.1 µM; activity change, negative = inhibition: at the top concentration. (Quantitative high-throughput screening tests each substance at several concentrations.)
In the case of `CCCc1ccc(C(=O)O)cc1`, the “activity change, negative = inhibition” value was 9.32% (inactive).

On to `CO[C@H]1C[C@H](O[C@H]2[C@H](C)[C@@H](O[C@@H]3O[C@H](C)C[C@H](N(C)C)[C@H]3O)[C@@H](C)C[C@]3(CO3)C(=O)[C@H](C)[C@@H](O)[C@@H](C)[C@@H](C)OC(=O)[C@@H]2C)O[C@@H](C)[C@@H]1O`, for which the “activity change, negative = inhibition” value is 11.5% [at 20.6 µM] (inactive).

Turning to `O=C(O)c1ccc(NC(=O)[C@H](Cc2ccc(O)cc2)NC(=O)c2ccccc2)cc1`, the “activity change, negative = inhibition” value was -3.39% (inactive). As to `c1ccc2cc(C3=NCCN3)ccc2c1`, the “activity change, negative = inhibition” value was 3.57% (inactive). Regarding `C=Cc1ccc(S(=O)(=O)O)cc1`, the “activity change, negative = inhibition” value is -6.91% (inactive). The same measure for `CC[C@H]1NC(=O)[C@@H](NC(=O)c2ncccc2O)[C@@H](C)OC(=O)[C@H](c2ccccc2)NC(=O)[C@@H]2CC(=O)CCN2C(=O)[C@H](Cc2ccccc2)N(C)C(=O)[C@@H]2CCCN2C1=O`: -3.13% (inactive). On to `COc1ccc2cc([C@H](C)CO)ccc2c1`, for which the “activity change, negative = inhibition” value was -17.5% (inactive). Turning to `CCCC(=O)Nc1c(I)cc(I)c(CC(CC)C(=O)O)c1I` (configuration not stated), the “activity change, negative = inhibition” value is 1.18% (inactive). For `C[C@@](Cc1ccc(O)c(O)c1)(NN)C(=O)O`, the “activity change, negative = inhibition” value is -1.28% (inactive). As to `c1ccc2c(c1)OCC(CN1CCCCC1)O2` (configuration not stated), the “activity change, negative = inhibition” value is 12% (inactive). Regarding `CCCC1C(=O)N2C(N(C)C)=Nc3ccc(C)cc3N2C1=O` (configuration not stated), the “activity change, negative = inhibition” value is 13.9% [at 20.6 µM] (inactive). With `CCCCCCCCCCCC(=O)OCC(O)CO` (configuration not stated), the “activity change, negative = inhibition” value was -2.8% (inactive).

For the compound `CN(Cc1ccccc1)Cc1ccccc1`, the “activity change, negative = inhibition” value was -0.747% (inactive).

In the case of `Oc1cc(O)cc(O)c1`, the “activity change, negative = inhibition” value was 5.72% (inactive).

Consider `O=C(O)COc1ccc(CCNS(=O)(=O)c2ccccc2)s1`, for which the “activity change, negative = inhibition” value is -20.1% (inactive). For `CCOC(=O)[C@H](CS)NCCN[C@@H](CS)C(=O)OCC`, the “activity change, negative = inhibition” value is 2.65% (inactive). As to `CC(C)C1=CC2=CC[C@@H]3[C@](C)(CCC[C@@]3(C)C(=O)O)[C@H]2CC1`, the “activity change, negative = inhibition” value was 9.56% (inactive).
